Hits are enriched below; roughly 2.6% of the tested compounds scored in any of these assays.
A549 tox: Nrf2 qHTS screen for inhibitors: counterscreen for cytotoxicity; A549 ARE-Fluc cells, CellTiter-Fluor viability, 18-24 h; Potency, µM (top dose mostly 46 µM), for the others: top-dose activity change, negative = cytotoxicity, actives largely listed as inhibitors; hit rate 0.16% among 390,000; AID 504648, 2011; note: potency is the fitted concentration of half-maximal effect; % is set by controls: 0 for no effect and ±100 for the full control effect
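A549 ARE-Fluc cells in 5% FBS OPTI-MEM, 5000 cells/well, rested 2 h then exposed to compounds in concentration-response for 18-24 h at 37 °C. Viability by CellTiter-Fluor fluorescence (Ex 405/Em 525) after 30 min; luciferase luminescence (BugLite, 15 min, RT) read afterwards.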
CCT modulator: High-Throughput Screening for Modulators of Cytosolic Chaperonin Activity; purified chaperonin ATPase assay, HTRF ADP detection, 30 min; activity change, % (test concentration not listed), hits read low; hit rate 0.3% among 360,000; AID 651819, 2012; in the data active = activity change below about -30%; note: % is set by controls: 0 for no effect and ±100 for the full control effect
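ATPase activity: ADP formed was measured by HTRF Transcreener (665/615 nm ratio) after 30 min at 37 deg C with 10 uM ATP. Compounds screened at one 76 uM concentration against 40 or 20 nM TRiC in Tris pH 7.4/KCl/MgCl2/DTT buffer.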
Nrf2 activator: qHTS of Nrf2 Activators | AID 624171, 2012 | AREc32 ARE-luciferase reporter (MCF7-derived line), luminescence, 24 h | Potency, µM (doses to about 46.1 µM), for the others: at the top dose activation, hits mostly activators | hit rate 0.31% among 410,000; note: potency is the fitted concentration of half-maximal effect; % of control where 0% means no effect; nearly all actives have a fitted effect of over 65% in size
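For detection, Steady-Glo was added and plates sat 30 min at RT; before that, AREc32_Fluc cells grown overnight in OPTI-MEM/5% FBS had been treated with 23 nL compound for 24 hr at 37 deg C.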
A-T KAP1 phos: qHTS Assay for Identifying a Potential Treatment of Ataxia-Telangiectasia | F2112 A-T fibroblasts, KAP-1 phosphorylation AlphaLISA; neocarzinostatin DNA damage 30 min before lysis | Potency, µM (top dose mostly 57.5 µM), without a hit: at the top dose activation, hits mostly activators | hit rate 0.19% among 320,000; note: potency is the fitted concentration of half-maximal effect; % of control where 0% means no effect; nearly all actives have a fitted effect of over 45% in size
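hTERT-immortalized A-T patient fibroblasts (F2112), 500 cells/well in OPTI-MEM, 1% FBS, got compounds for 60 min, then NCS for 30 min at 37C. Lysates were then assayed for phospho-KAP-1 by AlphaLISA (anti-pKAP1 donor, anti-KAP1 acceptor beads), 6 hr at 25C.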
TCR activator: Activators of T cell receptors: qHTS campaign | primary human leukocytes, anti-CD3, IL-2 HTRF, 48 h | Potency, µM (doses to about 9.22 µM), inactives show at the highest dose activation of IL-2 secretion, actives largely listed as activators | 330,000 tested, under 10 active; note: % of control where 0% means no effect
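TCR engagement came from a-CD3 beads alone, with compounds added to primary human leukocytes for 48 hr. Secreted IL-2 bridged europium cryptate- and d2-labelled anti-IL-2 antibodies, giving FRET emission at 665nm after 320nm excitation.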
Nrf2 block: Nrf2 qHTS screen for inhibitors | AID 504444, 2011 | A549 ARE-Fluc reporter, luciferase luminescence, 18-24 h | Potency, µM (titrated, usually from 46 µM), for the others: at the top dose activity change, negative = inhibition, hits mostly inhibitors | hit rate 2.1% among 360,000; note: potency is the fitted concentration of half-maximal effect; % is set by controls: 0 for no effect and ±100 for the full control effect; nearly all actives have a fitted effect of over 60% in size
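Concentration-response testing used A549 ARE_Fluc cells at 5000 cells/well. Following an 18-24 h compound incubation, viability was read by fluorescence (Ex 405/Em 525) and luciferase output by luminescence.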
Numbers without * were called inactive; ? = inconclusive; · = no result given; ! = not confirmed by another sample; [ ] = another dose, or the depositor's remark. Unless noted, calls come from the whole dose curve; as a rule, active = well fitted curve in the direction sought with a large enough effect; inconclusive = small, poorly fitted or top-dose-only effect, or another doubt; inactive = no such curve, though single readings can be large; an effect the other way counts as inactive or inconclusive.

SMILES	A549 tox	CCT modulator	Nrf2 activator	A-T KAP1 phos	TCR activator	Nrf2 block
CC1CCN(S(=O)(=O)c2ccc(C(=O)N3CCCC(C(F)(F)F)C3)cc2)CC1 (stereo not given)	-14%	2	0%	15%	-12%	21µM*
CCOc1ccc(S(=O)(=O)Nc2ccc3c(c2)n(C)c(=O)n3C)cc1	2%	1	5%	10%	1%	16µM*
Cn1nnnc1Sc1ncnc2scc(-c3ccccc3Br)c12	-3%	·	?	-2%	-1%	21µM*
O=C1CC(C(=O)Nc2ccccc2)S/C(=N\N=C\c2ccco2)N1 (stereo not given)	-9%	-5	?	-1%	9%[46.1 µM]	3%
CCN(CC)S(=O)(=O)c1ccc2c(c1)N(CC(=O)NCc1ccccc1)C(=O)C1CCCCN21 (stereo not given)	0%	·	3%	·	·	·
Cc1ccc(Cl)c(NC(=O)Nc2csc3c2CCCC3)c1	8%	·	0%	·	·	15%
Cn1c(=O)n(C)c2cc([N+](=O)[O-])c(N3CCN(C(=O)c4ccc(Cl)cc4)CC3)cc21	2%	0	2%	0%	-17%	?
c1ccc(-c2nc(NCc3ccco3)c3ccccc3n2)nc1	-26%	-1	8%	·	0%	21µM*
COc1ccc(NC(=O)CCS(=O)(=O)c2nc(-c3cccs3)cc(C(F)(F)F)n2)cc1OC	2%	·	-7%	·	·	6%[9.27 µM]
COc1cc(F)c(S(=O)(=O)N2CCCN(S(=O)(=O)c3cccc(N)c3)CC2)c(F)c1	10%	·	·	·	·	26µM*!
Cc1cccc(NC(=O)CSCC(=O)N2CCN(Cc3ccc4c(c3)OCO4)CC2)c1	5%	-1	0%	4%	1%	25%
O=c1nc2c(O)cccn2c2c1c(=O)[nH]c1ccccc12	-8%	1	5.6µM*	3%	5%[46.1 µM]	13%
O=C1C(Nc2ccccc2)=CC(c2ccc(O)cc2)N1c1ccccc1 (stereo not given)	1%	-7	1%	1%	4%	-1%
CCOc1ccc(-n2c(SCC(=O)Nc3cc(C)ccc3C)nc3c([nH]c4ccccc43)c2=O)cc1	-1%	·	0%	·	·	·
Cc1cccc(NC(=S)N/N=C/c2ccc([N+](=O)[O-])s2)c1	?	0	-1%	1%	-7%	11µM*
Cn1cnc(S(=O)(=O)N2CCCC(C(=O)NCc3ccccc3Cl)C2)c1 (stereo not given)	8%	·	0%	·	·	·
CN(C(=O)c1cccc(NC(=O)Cc2ccc([N+](=O)[O-])cc2)c1)C1CCCC1	-13%	-1	-1%	3%	3%	23µM*
CCn1ccc(C(=O)Nc2ccc(S(=O)(=O)Nc3ccccc3OC)cc2)n1	-12%	0	2%	·	-2%	15µM*
Cc1cccc(N2CCN(C(=O)Cn3nc(Cc4cccnc4)c4ccccc4c3=O)CC2)c1C	-9%	·	-1%	·	·	16µM*
COCC(=O)N1c2nc(-c3ccco3)nn2C2(CCCCC2)[C@@H]2CCCC[C@@H]21	-9%	·	9%	·	·	-1%
CCNc1nc(Oc2ccc(Cl)cc2Cl)cc(C(F)(F)F)n1	-18%	0	0%	32µM*	2%	-23%
COc1ccc(-c2nc3ccccc3c(=O)n2Cc2ccccc2)cc1CNc1ccc(NC(C)=O)cc1	-9%	·	·	·	·	-9%
COc1ccc2cc(CCNC(=O)c3cc4ccccc4o3)c(=O)[nH]c2c1	-11%	1	0%	4%	-3%	10µM*
